# The campaign covered roughly 2,100 compounds. About 650 (31%) were called active. About 16% were inconclusive and are not listed. Calls come from the whole dose curve; as a rule, active = well fitted inhibition curve with a large enough effect; inconclusive = small, poorly fitted or top-dose-only effect; inactive = flat fitted curve, though single readings scatter. The list shows a part of the results. Entries that show only a call come without a potency.
# Assay: qHTS for inhibitors of Vif-A3G interactions: Cherry picks; note: nearly all actives have a fitted effect of over 80% in size
# Conditions: HeLa A3G-eYFP + Vif (tagged APOBEC3G with the HIV-1 protein that degrades it), 24 h; Potency: eYFP fluorescence increase; series mostly up to 36.9 µM
# Procedure, shortened: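 Cherry-picked compounds tested at several concentrations on A3G-eYFP/Vif HeLa cells for 24 hours; loss of Vif-driven degradation read as eYFP fluorescence by cytometric plate imaging, 488 nm excitation, 500-530 nm emission.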
# Potency is the fitted concentration of half-maximal effect.
row,SMILES,Potency
1,COc1ccccc1C(=O)Nc1ccc2c(c1)CN(C(=O)CSC)CC2,inactive
2,CCCC(=O)Nc1nc2ccc(NC(=O)c3ccccc3F)cc2s1,inactive
3,COc1ccc(NC(=O)C2(C)Cc3c(-c4cccc(C(N)=O)c4)ccnc3O2)cn1 (stereo not given),inactive
4,CC(C)CC[n+]1ccccc1/C=C/c1ccc(N(C)C)cc1,20.6 µM (active)
5,O=[N+]([O-])c1ccccc1C1Nc2cccc3cccc(c23)N1,inactive
6,N#CC(C(=O)NCc1ccccc1)c1nc2ccccc2nc1N1CCCC1 (stereo not given),18.4 µM (active)
7,COc1ccccc1-c1cc(NC=O)c2ncc(-c3cccc(C(=O)N(C)C)c3)n2c1,inactive
8,CCc1cc[n+](-c2nc3ccccc3nc2[N-]S(=O)(=O)c2ccc(Br)s2)cc1,20.6 µM (active)
9,COc1ccccc1N1C(=O)C(Cl)=C(Nc2ccccc2O)C1=O,16.4 µM (active)
10,CN1C/C(=C\c2ccc(N3CCOCC3)cc2)C(=O)/C(=C/c2ccc(N3CCOCC3)cc2)C1,18.4 µM (active)
11,COc1ccc(OC)c(NS(=O)(=O)c2ccc(Cl)s2)c1,inactive
12,O=C(OCc1ccccc1)c1ccc(NCc2cc(O)ccc2O)cc1,inactive
13,Cc1ccccc1OCCc1c(C)[nH]c(=S)[nH]c1=O,inactive
14,CC(/C=N/NC(=O)c1cccc(F)c1)=C\c1ccccc1,inactive
15,CN(C)c1ccc(/C=C/c2ccnc3ccccc23)cc1N,inactive
16,N#C/C(=C/c1ccc(N2CCCCC2)o1)c1cccc(F)c1,8.2 µM (active)
17,COc1ccc2c(c1)N(C)/C(=C/c1cccc[n+]1C)S2,14 µM (active)
18,COC(=O)c1ccc(Nc2c([N+](=O)[O-])ccc3nonc23)cc1,20.6 µM (active)
19,COc1ccc(-n2c(O)c(/C=N/NS(=O)(=O)c3ccc(C)cc3)c3ccccc3c2=O)cc1OC,18.4 µM (active)
20,CC(C)N1CCc2c(sc(NC(=O)c3cc4cc([N+](=O)[O-])ccc4s3)c2C(N)=O)C1,inactive
21,CC(C)OC(=O)c1c2c(n3ccccc13)C(=O)c1ccccc1C2=O,10.3 µM (active)
22,Cc1c(C(=O)C(=O)N2CC=C(c3ccccc3)CC2)c2ccccc2n1C,inactive
23,COc1cc(C(=O)NCCOc2cc(C)cc(C)c2)cc(OC)c1OC,inactive
24,Cc1cccc(C)c1OCCNC(=O)C(=O)NCc1ccco1,inactive
25,COc1cc(/C=C2\C(=N)N3N=CSC3=NC2=O)cc(Br)c1OC(=O)c1ccco1,inactive
26,Oc1ccc(C2=NNC(=NCc3ccc4c(c3)OCO4)SC2)c(O)c1,inactive
27,COc1ccc(-c2cc(NC=O)c3ncc(-c4cccc(C(F)(F)F)c4)n3c2)cc1OC,inactive
28,CCN(CC)c1ccc(/C=c2/sc3nnc(-c4ccccc4C)n3c2=O)cc1,25.9 µM (active)
29,COc1ccc(NC(=S)NN(C)C(=S)Nc2ccc(OC)cc2)cc1,inactive
30,CC(=O)n1c2ccccc2c2nc3ccccc3nc21,9.2 µM (active)

# Reference: PubChem BioAssay AID651812 (National Center for Advancing Translational Sciences (NCATS), 2012)
